# Data taken from ChEMBL document CHEMBL1201862, “PubChem BioAssay data set” (2004).
# Screen size: about 57,000 […]; about 2,300 (4%) were called active. Rule as the data show it: active = GI50 up to about 1.1 µM and inactive = higher. Only a sample is shown. Measured potencies and affinities stand elsewhere.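 Exposure lasted 48 hours, with cells grown in 96-well plates and compounds tested at five concentrations. GI50 marks 50% less growth.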
# Tested on: SK-MEL-28
# Assay: NCI tumour cell line growth inhibition, 48 h
row,Substance,GI50 [µM]
1,"[Bis(aminomethyl)diethylsilane]tetrachloroplatinum(IV), CHEMBL2146203",1.72
2,"CISPLATIN, CHEMBL11359",4.43
3,"[Bis(aminomethyl)tetramethylenesilane]dichloropaltinum(II), CHEMBL2146205",20.3
4,"[Bis(aminomethyl)pentamethylenesilane]dichloropaltinum(II), CHEMBL2146202",3.85
5,"[Bis(aminomethyl)ethylmethylsilane]tetrachloroplatinum(IV), CHEMBL2146192",2.76
6,"[Bis(aminomethyl)pentamethylenesilane]tetrachloropaltinum(IV), CHEMBL2146204",1.23
7,"cis-Bis[[(trimethylsilyl)methyl]amino]tetrachloroplatinum(IV), CHEMBL2146191",2.86
8,"[Bis(aminomethyl)dimethylsilane]tetrachloroplatinum(IV), CHEMBL2146190",10.2
9,"[Bis(aminomethyl)tetramethylenesilane]tetrachloropaltinum(IV), CHEMBL2146189",2.85
10,"mu-(1,7-nanodiamine-N,N')bis-(cis-aminedichloroplatimum (II)), CHEMBL2146215",10.2
11,"[Bis(aminomethyl)dimethylsilane]dichloroplatinum (II), CHEMBL2146201",21.6
